Experimental data published in PubChem BioAssay AID1159580 (chemical genetic matrix, 2015).
Values joined by “and” are separate entries in the source; they are usually repeats but may differ in a detail not shown here. Identical values can stand only once. Among all 5,500 compounds or so, about 2,000 (36%) were called active. About 18% were inconclusive and are not listed. No stated cut-off is given here; in the data, active means normalized growth mostly below about 0.91 (no sharp cut-off); inconclusive means no clear call, values can overlap the other calls; inactive means mostly above about 0.92. The list shows a part of the results.

Experiment: chemical genetic growth profiling, strain panel (AID 1159580);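 further: tested at 20 µM; growth read once vehicle control cultures reached saturation at 30 °C; 1 = growth at the plate median or of vehicle wells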
Conditions: growth OD

Measured: normalized growth

CN1CCN(C2=Nc3cc(Cl)ccc3Nc3ccccc32)CC1
inactive: S. cerevisiae deletion strains, locus YJR066W, strain TOR1, stronger effect = lower value 0.997 | S. cerevisiae deletion strains, locus YJR075W, strain HOC1, stronger effect = lower value 0.982 | S. cerevisiae deletion strains, locus YKL009W, strain mrt4, stronger effect = lower value 1.01 | S. cerevisiae deletion strains, locus YKL068W, stronger effect = lower value 1.01 | S. cerevisiae deletion strains, locus YKL085W, strain MDH1 (second series), stronger effect = lower value 1.04 | S. cerevisiae deletion strains, locus YKL085W, strain MDH1, stronger effect = lower value 1.04 | S. cerevisiae deletion strains, locus YKL160W, strain elf1, stronger effect = lower value 0.972 | S. cerevisiae deletion strains, locus YKL190W, strain CNB1, stronger effect = lower value 1.02 | S. cerevisiae deletion strains, locus YKR001C, strain vps1, stronger effect = lower value 1.03 | S. cerevisiae deletion strains, locus YKR026C, strain gcn3, stronger effect = lower value 0.988 | S. cerevisiae deletion strains, locus YKR091W, strain srl3, stronger effect = lower value 0.98 | S. cerevisiae deletion strains, locus YLL001W, strain dnm1, stronger effect = lower value 0.984 | S. cerevisiae deletion strains, locus YLL026W, stronger effect = lower value 1 | S. cerevisiae deletion strains, locus YLL041C, strain sdh2, stronger effect = lower value 0.992 | S. cerevisiae deletion strains, locus YLR027C, strain aat2, stronger effect = lower value 0.988 | S. cerevisiae deletion strains, locus YLR039C, strain RIC1, stronger effect = lower value 1.25 | S. cerevisiae deletion strains, locus YLR058C, strain SHM2, stronger effect = lower value 1.01 | S. cerevisiae deletion strains, locus YLR102C, strain apc9, stronger effect = lower value 1.02 | S. cerevisiae deletion strains, locus YLR113W, strain HOG1, stronger effect = lower value 1.01 | S. cerevisiae deletion strains, locus YLR221C, strain rsa3, stronger effect = lower value 1.01 | S. cerevisiae deletion strains, locus YLR258W, strain gsy2, stronger effect = lower value 0.983 | S. cerevisiae deletion strains, locus YLR262C, strain YPT6 (second series), stronger effect = lower value 1.05 | S. cerevisiae deletion strains, locus YLR262C, strain YPT6, stronger effect = lower value 1.2 | S. cerevisiae deletion strains, locus YLR268W, strain sec22, stronger effect = lower value 1.01 | S. cerevisiae deletion strains, locus YLR320W, strain mms22, stronger effect = lower value 0.952 | S. cerevisiae deletion strains, locus YLR330W, strain CHS5, stronger effect = lower value 1.02 | S. cerevisiae deletion strains, locus YLR342W, strain FKS1 (second series), stronger effect = lower value 1.04 | S. cerevisiae deletion strains, locus YLR342W, strain FKS1, stronger effect = lower value 0.953 | S. cerevisiae deletion strains, locus YLR357W, strain rsc2, stronger effect = lower value 1.01 | S. cerevisiae deletion strains, locus YLR370C, strain arc18, stronger effect = lower value 0.984 | S. cerevisiae deletion strains, locus YLR371W, strain rom2, stronger effect = lower value 1.03 | S. cerevisiae deletion strains, locus YLR384C, strain iki3, stronger effect = lower value 0.984 | S. cerevisiae deletion strains, locus YLR418C, strain cdc73, stronger effect = lower value 0.955 | S. cerevisiae deletion strains, locus YML016C, strain PPZ1, stronger effect = lower value 1.01 | S. cerevisiae deletion strains, locus YML032C, strain rad52, stronger effect = lower value 0.935 | S. cerevisiae deletion strains, locus YML120C, strain ndi1, stronger effect = lower value 0.98 | S. cerevisiae deletion strains, locus YML124C, strain tub3, stronger effect = lower value 1.02 | S. cerevisiae deletion strains, locus YMR058W, strain fet3, stronger effect = lower value 0.982 | S. cerevisiae deletion strains, locus YMR078C, strain ctf18, stronger effect = lower value 1.02 | S. cerevisiae deletion strains, locus YMR125W, strain sto1, stronger effect = lower value 0.943 | S. cerevisiae deletion strains, locus YMR129W, stronger effect = lower value 0.99 | S. cerevisiae deletion strains, locus YMR205C, strain PFK2, stronger effect = lower value 0.977 | S. cerevisiae deletion strains, locus YMR223W, strain ubp8, stronger effect = lower value 1.02 | S. cerevisiae deletion strains, locus YMR231W, strain pep5, stronger effect = lower value 0.986 | S. cerevisiae deletion strains, locus YMR263W, strain SAP30, stronger effect = lower value 0.986 | S. cerevisiae deletion strains, locus YMR307W, strain GAS1, stronger effect = lower value 1.1 | S. cerevisiae deletion strains, locus YNL067W, strain RPL9B, stronger effect = lower value 0.974 | S. cerevisiae deletion strains, locus YNL071W, strain lat1, stronger effect = lower value 0.937 | S. cerevisiae deletion strains, locus YNL128W, strain TEP1, stronger effect = lower value 0.991 | S. cerevisiae deletion strains, locus YNL153C, strain GIM3, stronger effect = lower value 0.993 and 1.01 | S. cerevisiae deletion strains, locus YNL175C, strain NOP13, stronger effect = lower value 0.999 | S. cerevisiae deletion strains, locus YNL183C, strain NPR1, stronger effect = lower value 0.99 | S. cerevisiae deletion strains, locus YNL209W, strain ssb2, stronger effect = lower value 0.973 | S. cerevisiae deletion strains, locus YNL224C, strain SQS1, stronger effect = lower value 1.01 | S. cerevisiae deletion strains, locus YNL233W, strain BNI4, stronger effect = lower value 0.988 | S. cerevisiae deletion strains, locus YNL248C, strain rpa49, stronger effect = lower value 0.957 | S. cerevisiae deletion strains, locus YNL250W, strain rad50, stronger effect = lower value 0.966 | S. cerevisiae deletion strains, locus YNL271C, strain bni1, stronger effect = lower value 1.01 | S. cerevisiae deletion strains, locus YNL298W, strain CLA4, stronger effect = lower value 0.984 | S. cerevisiae deletion strains, locus YNL307C, strain MCK1, stronger effect = lower value 0.995 | S. cerevisiae deletion strains, locus YNL322C, strain KRE1 (second series), stronger effect = lower value 0.956 | S. cerevisiae deletion strains, locus YNL322C, strain KRE1, stronger effect = lower value 1.01 | S. cerevisiae deletion strains, locus YNR049C, strain mso1, stronger effect = lower value 0.99 | S. cerevisiae deletion strains, locus YNR052C, strain pop2, stronger effect = lower value 1.01 | S. cerevisiae deletion strains, locus YOL006C, strain TOP1, stronger effect = lower value 0.988 | S. cerevisiae deletion strains, locus YOL012C, strain htz1 2.02 | S. cerevisiae deletion strains, locus YOL147C, strain pex11, stronger effect = lower value 1.02 | S. cerevisiae deletion strains, locus YOR001W, strain rrp6, stronger effect = lower value 0.996 | S. cerevisiae deletion strains, locus YOR061W, strain CKA2, stronger effect = lower value 1.01 | S. cerevisiae deletion strains, locus YOR069W, strain VPS5, stronger effect = lower value 1.07 | S. cerevisiae deletion strains, locus YOR070C, strain gyp1, stronger effect = lower value 0.989 | S. cerevisiae deletion strains, locus YOR080W, strain dia2, stronger effect = lower value 0.974 | S. cerevisiae deletion strains, locus YOR083W, strain WHI5, stronger effect = lower value 0.92 | S. cerevisiae deletion strains, locus YOR106W, strain vam3, stronger effect = lower value 0.978 | S. cerevisiae deletion strains, locus YOR136W, strain idh2, stronger effect = lower value 1.02 | S. cerevisiae deletion strains, locus YOR144C, strain elg1, stronger effect = lower value 1.01 | S. cerevisiae deletion strains, locus YOR184W, strain ser1, stronger effect = lower value 1.03 | S. cerevisiae deletion strains, locus YOR231W, strain MKK1, stronger effect = lower value 1.01 | S. cerevisiae deletion strains, locus YOR265W, strain rbl2, stronger effect = lower value 0.993 | S. cerevisiae deletion strains, locus YOR270C, strain vph1, stronger effect = lower value 0.96 | S. cerevisiae deletion strains, locus YOR290C, strain snf2, stronger effect = lower value 0.943 | S. cerevisiae deletion strains, locus YOR316C, strain cot1, stronger effect = lower value 1.03 | S. cerevisiae deletion strains, locus YPL051W, strain arl3, stronger effect = lower value 0.965 | S. cerevisiae deletion strains, locus YPL055C, strain LGE1, stronger effect = lower value 0.93 | S. cerevisiae deletion strains, locus YPL078C, strain atp4, stronger effect = lower value 0.959 | S. cerevisiae deletion strains, locus YPL106C, strain sse1, stronger effect = lower value 0.999 | S. cerevisiae deletion strains, locus YPL240C, strain hsp82, stronger effect = lower value 0.979 | S. cerevisiae deletion strains, locus YPL241C, strain CIN2, stronger effect = lower value 1.05 and 1 | S. cerevisiae deletion strains, locus YPL256C, strain CLN2, stronger effect = lower value 1.05 | S. cerevisiae deletion strains, locus YPR119W, strain clb2, stronger effect = lower value 1.01 | S. cerevisiae deletion strains, locus YPR141C, strain kar3, stronger effect = lower value 1.02 | S. cerevisiae deletion strains, locus YPR163C, strain tif3, stronger effect = lower value 1.01 | S. cerevisiae deletion strains, locus YPR167C, strain met16, stronger effect = lower value 1.02 | S. cerevisiae deletion strains, strain wtn01, stronger effect = lower value 1 | S. cerevisiae strains, strain wild type, stronger effect = lower value 1.02
